# In all, about 69,000 compounds went through this assay and about 8,600 (12%) showed an effect of 50% or more. The sample as a whole holds a higher share of strong results than the screen did.
# System: Plasmodium berghei
# Assay: Screen against P. berghei liver stage (PbLuc), transformed with Luciferase, at 10uM
# Format: functional, HepG2
# Conditions: tested at 10 uM
row,Structure (SMILES),INHIBITION [%]
1,N#Cc1c(N)nc2c(c1-c1c[nH]nc1C1CCCCC1)CC(N)CC2 (stereo unspecified),-2.43
2,c1cncc(NCCNC2CCSCC2)c1,-22.8
3,Cc1ccc(-c2cc(C(=O)O)sn2)cc1,-21.9
4,O=C(C1CCC2(CCN(CC3CC3)CC2)O1)N1CCCC1 (stereo unspecified),1.34
5,COCCCSc1ccc(NCc2ccc(C)cn2)cc1,72.2
6,CCN(Cc1cnn(C)c1)C[C@H]1CC[C@@H](Cc2ccc(C#N)cc2)O1,6.33
7,C1Cc2nc(CCNc3nc(C4CC4)nc4c3CCNCC4)sc2C1,64.8
8,CN1CCCC1CNC(=O)CCOc1ccc(Cl)cc1 (stereo unspecified),-11.98
9,CCSCCC(=O)Nc1ncn(Cc2ccccc2)n1,42
10,C[S+]([O-])CCNC(=O)N1CCSC(C)(C)C1 (stereo unspecified),25.4
11,CCNc1ncc(C(=O)NCc2csc(-c3cnccn3)n2)cn1,-10.5
12,Cc1nc(C)c(S(=O)(=O)NC(=O)c2cccs2)s1,22.8
13,O=C(NCc1nnc2n1CCCCC2)N1CCC2(CCCCC2)C1,47.9
14,Cn1cc(C2=CCN(CCCOc3ccc(C(N)=O)cc3)CC2)cn1,53.9
15,CC(=O)NCCc1cc2nc(-c3ccncc3)ccn2n1,14.105
16,CC(CNC(=O)c1cc(C2CC2)on1)N1CCc2ccccc21 (stereo unspecified),-51.5
17,COc1nc(C)c(C(=O)N2CCC(C(O)Cc3ccccc3)CC2)s1 (stereo unspecified),18.5
18,NC(=O)c1cc(-c2cccc(C(=O)O)c2)cs1,29.8
19,Cc1cc2nc(C(C)C)cc(NCCNc3ncccc3C)n2n1,64.2

row,Structure (SMILES),INHIBITION [%]
1,CN(C)Cc1n[nH]c2c1CCN(Cc1cccs1)C2,34.6
2,COc1c(NC(=O)N(C)CCOc2ccccc2)c(C)nn1C,-24.6
3,CCNC(c1ccc(Br)cc1)c1cccnc1 (stereo unspecified),3.15
4,COCC(=O)N[C@@H]1CN(Cc2c[nH]nc2-c2cccs2)C[C@H]1O,6.54
5,Cc1ccnn1CC(=O)N1CCN(C2CCc3ccccc3C2)CC1 (stereo unspecified),10.7
6,CC1=N[C@@]2(CC[C@@H]3CN(Cc4ccccc4F)C[C@@H]32)C(=O)N1CC1CC1,20.1
7,O=C1NCCN1C1CCN(CC(O)c2ccccc2F)CC1 (stereo unspecified),0.45
8,Cc1ncc(CN(C)CCO)c2cc(C(=O)c3ccc(Br)cc3)oc12,36.8
9,COC[C@]12COC[C@H]1CN(Cc1cc(OC)cc(OC)c1)C2,35.8
10,COCCOCCC(=O)N1CCC(c2ccccc2C)C1 (stereo unspecified),55.2
11,CCc1ccc(C(=O)N2CCN(CCO)CC2)o1,-13.5
12,Cc1ccc(-c2noc(CN3CCc4cncnc4C3)n2)cc1,38.6
13,CCOc1ccccc1C(C(=O)O)N(C)Cc1cc(C)[nH]n1 (stereo unspecified),27.6
14,Cn1ncc2c(N3CC[C@H](O)C3)nc(-c3ccncc3)nc21,19.8
15,Cc1cc(C(O)CCNC(=O)c2ccc(Cl)s2)c(C)o1 (stereo unspecified),-1.04
16,CCOC[C@H]1CC[C@H]2[C@H](CCN2S(=O)(=O)Cc2ccccc2)O1,12.1
17,OCc1cc2ccccc2nc1NC1CC=CC1,62.8
18,COc1cccc(-c2nc(C)c(C(=O)N[C@@H](CC(C)C)C(=O)O)s2)c1,-95.4
19,CCN(C(=O)C(C)S(=O)(=O)Cc1nc(C)no1)c1ccccc1 (stereo unspecified),26.9

row,Structure (SMILES),INHIBITION [%]
1,CC(=O)c1ccc(CN2CCCC23CCN(c2ccccn2)CC3)cc1,49.9
2,O=C(NC1CC1)c1cnc(-c2noc3cc(N4CCCCC4)ccc23)s1,95.5
3,Cc1nn(C)c2cn(CC(=O)N3CCN(c4ccccc4)CC3)nc12,30.8
4,CCCN(CCOC)C(=O)c1cc(Cn2c(C)nc3ccccc32)[nH]n1,65.7
5,Cc1ccc(-c2nc(CN3C[C@@H](C)NC[C@@H]3C)c(C)o2)s1,50.4
6,O=C1COC2(CCN(Cc3ccoc3)CC2)CN1CCn1cccn1,0.804
7,O=C1CSc2ccccc2N1Cc1noc(C2CCCO2)n1 (stereo unspecified),7.6
8,O=C(C[S+]([O-])Cc1csc(C2CCCC2)n1)NC1CCCC1 (stereo unspecified),36.9
9,CN1CCN(Cc2ccccc2CNC(=O)c2cc(Br)ccc2F)CC1,59.3
10,Cc1ccc(OC2(C(=O)NC(C)Cc3ccsc3)CCNCC2)cc1 (stereo unspecified),-8.75
11,CCCc1nc(C)c(C(=O)NCCN2CCCCC2)s1,-21.9
12,CCCNC(=O)CNc1ccc2c(c1)N(C(=O)OC(C)(C)C)CCC2,87.2
13,Cc1noc(C2CCCN(C(=O)c3cncc(Br)c3)C2)n1 (stereo unspecified),-27.8
14,CC[C@@H]1N(Cc2nccs2)CCC[C@]12CCC(=O)N2CCOC,16.4
15,O=C(NCC(O)Cc1ccccc1)c1ccc2[nH]c(=O)[nH]c2c1 (stereo unspecified),43.9
16,Cc1ccc(CN(CCN(C)C)C(=O)Nc2cnn(C)c2)s1,46.4
17,O=C(NCCN1CCOCC1)c1ccc(-c2ccc(F)cc2)nc1O,61.2
18,CC(=O)N1CCCCC1c1nc(N)ncc1-c1ccccc1 (stereo unspecified),38.1
